Screens from PubChem.
HIV Env fusion: inhibitors of HIV Env-mediated cell fusion. HeLa-JRFL Env/CEM21 cell fusion, luciferase. inhibition, % at 12.3 µM. hit rate 1.1% among 360,000. AID 651610;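 active = mean replicate inhibition score of at least 50 and every replicate individually at or above 50; inconclusive = only one of the two criteria met; inactive = mean below 50 and not all replicates reaching 50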;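 also: 0% = plate neutral controls and 100% = maraviroc near 300 nM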
INS-1E GSIS act: GLuc luminescence reporter in INS-1E cells, primary screen for activators of glucose-dependent secretion of insulin | activation, % at 16.6 µM | INS-1E GLuc reporter insulin secretion, 2-3 h | hit rate 0.61% among 370,000 | AID 743287;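 active = lowest replicate activation of at least 40%, so every replicate reaches that level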;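 also: 0% = median of neutral control wells and 100% = median of IBMX positive control wells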
F508del corr: correctors of CFTR F508del function in bronchial epithelial cells | CFBE cells, YFP halide quenching; stimulated with forskolin plus potentiator P3; % fluorescence drop versus neutral controls | activity (quench increase), % at 7.58 µM | hit rate 0.36% among 350,000 | AID 720511;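 active = mean added fluorescence quench of at least 8% versus neutral control, with both replicates also reaching 8%; inconclusive = only one of the mean or replicate conditions met; inactive = mean below 8% and not both replicates reaching 8%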;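 also: cells transiently co-express mutant CFTR-F508del with the halide-sensitive YFP; corrector assay measuring rescue of mutant channel to the surface after 24 h compound exposure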
PGC1a acetyl inh: modulators of PGC1a acetylation; U2OS PGC1a acetylation, AlphaScreen anti-acetyl-lysine; with virally co-expressed GCN5 acetyltransferase; inhibition, % at 15.6 µM; hit rate 0.17% among 350,000; AID 651687;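 active = every replicate shows inhibition of at least 40%; inconclusive = mean inhibition at least 40% but some replicate below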;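 also: 0% = neutral control wells and 100% = positive control wells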
EWS-Fli inh: inhibitors of EWS/Fli oncoprotein transcriptional activity. A673 NR0B1-luciferase reporter, viability-normalised. inhibition, % at 12.6 µM. hit rate 0.67% among 350,000. AID 651661;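 active = mean inhibition of at least 50% after viability correction, with every replicate also passing that limit; inconclusive = mean reaches 50% but only one of two replicates passes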;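 also: firefly luciferase signal divided by Alamar Blue viability fluorescence both relative to DMSO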
PAX8 inh HTS: inhibitors of PAX8 transcriptional activity in RMG-I cells; RMG-I TPO-luciferase reporter, SteadyGlo, 24 h; hit rate 1.2% among 360,000; inhibition, % at 12.6 µM;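 active = mean replicate inhibition at least 60% with every replicate also reaching 60%; inconclusive = only one of the two criteria is met; inactive = mean below 60% and not all replicates reaching 60%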;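 also: luciferase light reporting Pax8 driven TPO promoter activity; plate controls were median of neutral control wells for no effect and mitoxantrone controls for full effect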
An asterisk follows results filed as active; ? = inconclusive; · = not tested or not shown; ! = not active in a repeat; [ ] = remark or other dose. This is a sample that favours compounds with a hit; in the whole collection about 2.7% have one here.

SMILES	HIV Env fusion	INS-1E GSIS act	F508del corr	PGC1a acetyl inh	EWS-Fli inh	PAX8 inh HTS
COc1cccc(C(=O)Nc2ccc3c(c2)OC[C@@H](C)N(CCc2ccccc2)C[C@H](C)[C@H](OC)CN(C)C3=O)c1	·	-4	3	-2	-4	4
COc1cccc(NC(=O)Nc2ccc3c(c2)C(=O)N(C)[C@H]2CC[C@H](CC(=O)O)O[C@@H]2CO3)c1	0[16.7 µM]	9	5	-1	5	-11
O=C(NC1CCCCCC1)C1CCCN(c2ncccn2)C1 (stereo not given)	-21	65*	3	7	-44	-55
COc1ccc(S(=O)(=O)N2CC[C@@H]3[C@@H](CO)Nc4ccc(-c5cccc(C#N)c5)cc4[C@@H]32)cc1	·	12	13*	-20	54*	33
CC1(C(=O)Nc2ccc3c(c2)OCO3)Cc2c(-c3cccc(C(N)=O)c3)ccnc2O1 (stereo not given)	-30	-24	5	-5	59*	36
COc1cc2c(cc1OC)C(c1ccc(-c3ccc(Cl)cc3Cl)o1)=NCC2	98*	·	·	14	·	·
Cc1cccc(-n2ncc3c2CCCC3NC(=O)c2ccncc2)c1C (stereo not given)	61*	·	-3	3	28	45
CO[C@H]1CN(C)C(=O)c2ccc(NC(=O)c3ccccc3F)cc2OC[C@@H](C)N(C(C)=O)C[C@@H]1C	·	-6	1	-1	-6	-5
CCCCN(CCCNC(=O)c1ccc(CS(=O)(=O)c2c(Cl)cccc2Cl)o1)Cc1ccccc1	12	-37	2	-1	·	12
CN(C)CCCN(C(=O)c1ccco1)c1nc(-c2ccc(Cl)cc2)cs1	0	-26	8.1*	-9	-13	-8
C[N+]1(C)CCC(=C2c3ccccc3CC(=O)c3sccc32)CC1	64*	·	·	94*	·	5
O=C(C[C@@H]1C[C@@H]2c3cc(NC(=O)Cc4ccncc4)ccc3O[C@@H]2[C@@H](CO)O1)NCC1CC1	12[16.7 µM]	-4	1	-19	-9	-7
C=CCn1c(SCC(=O)NCc2ccc3c(c2)OCO3)nc2scc(-c3ccc(F)cc3)c2c1=O	107*	112*	·	-17	·	-2
C[C@@H]1CN([C@H](C)CO)C(=O)c2cc(NC(=O)Nc3cccc4ccccc34)ccc2O[C@H]1CN(C)CC1CCCCC1	·	-23	3	-11	22	·
CCOC(=O)c1ccc(NC(=S)Nc2cccc(C)n2)cc1	10	48*	·	·	·	-19
CC1=Nc2ccccc2N=C(NC(=O)CN2CCN(c3ccccc3)CC2)C1c1ccccc1 (stereo not given)	26	-1	-1	86*	4	-10
CCOC(=O)[C@@H]1[C@H]2COc3cc(OC)ccc3[C@H]2N2C(=O)N(c3ccc(C(F)(F)F)cc3)C(=O)[C@]12C	109*	-29	0	-17	8	15
O=C(NCCN1C(=O)S/C(=C\c2ccc(Cl)c(Cl)c2)C1=O)c1cnccn1	10	1	·	·	·	-15
CN(C)C(=O)c1cccc(-c2ccc(C3[C@H]4CNC[C@@H]3N4CC3CCCCC3)cc2)c1 (stereo not given in full)	·	-22	3	2	-4	5
C=CC[C@@H](CC(=O)N(CCO)Cc1ccccc1)C(=O)NC[C@@H](OC(=O)[C@@H](CC=C)Cc1ccc(F)cc1)c1ccccc1	26	-36	2	-8	4	42
CC1(C(=O)Nc2ccc3c(c2)OCO3)Cc2c(-c3ccc4c(c3)OCO4)ccnc2O1 (stereo not given)	12	4	-1	2	-23	·
O=C(NC1CCC1)[C@H]1[C@H](CO)[C@H]2Cn3c(ccc(/C=C/c4ccccc4)c3=O)[C@H]2N1Cc1cncnc1	15[16.7 µM]	-3	·	·	-9	·
CCOC(=O)[C@]12Cc3c(cc(OC)c(OC)c3OC)[C@H]1N(C1CCCCC1)C(=O)c1cc(OC)ccc12	2	178*	2	·	22	41
CC1=C(C(=O)OCc2ccccc2)C(c2cccnc2)c2c(n(C)c(=O)n(C)c2=O)N1 (stereo not given)	·	42*!	0	-7	13	13
O=C1c2ccccc2C(=O)N1CC(O)COCc1ccccc1 (stereo not given)	-5	-14	·	5	·	·
SMILES	HIV Env fusion	INS-1E GSIS act	F508del corr	PGC1a acetyl inh	EWS-Fli inh	PAX8 inh HTS
COc1ccc(C#Cc2ccc3c(c2)O[C@H](CN(C)C(=O)c2ccccn2)[C@@H](C)CN([C@@H](C)CO)S3(=O)=O)cc1	22[16.7 µM]	-11	1	-3	1	46
COc1ccc2c3c(n(C)c2c1)[C@@H](CO)N(Cc1nccs1)CC31CN(C(C)=O)C1	·	28	2	11	-7	·
CCc1cnc(N2[C@@H](C#N)[C@@H](c3ccc(C#CCC4CCCC4)cc3)[C@@H]2CO)s1	24[16.7 µM]	-6	0	0	-11	73*
Nc1ccn(C2OC(COP(=O)(O)O)C(O)C2O)c(=O)n1 (stereo not given)	82*	2	6	-1	50	12
COc1ccc(C(=O)C(CN2CCOCC2)c2ccccc2)cc1 (stereo not given)	·	-12	-8	32	3	·
COc1ccc(S(=O)(=O)Nc2ccc3c(c2)C(=O)N([C@@H](C)CO)C[C@@H](C)[C@H](CN(C)Cc2ccc(Cl)c(Cl)c2)OCCCC[C@@H](C)O3)cc1	14[16.7 µM]	-14	4	9	12	73*
O=C(CCl)Nc1cc2[nH]c(=O)[nH]c2cc1Br	4	13	-11	·	?	91*
C[C@@H]1CN([C@@H](C)CO)C(=O)Cc2cc(NC(=O)Nc3ccc(C(F)(F)F)cc3)ccc2O[C@H]1CN(C)C(=O)Nc1ccc(C(F)(F)F)cc1	37[16.7 µM]	-10	0	-2	1	78*
C[C@@H]1CN([C@H](C)CO)C(=O)Cc2cc(NS(=O)(=O)c3cn(C)cn3)ccc2O[C@H]1CN(C)Cc1ccc(Cl)c(Cl)c1	-4[16.7 µM]	6	-3	-10	2	-1
COc1cccc(CNC(=O)C[C@H]2CC[C@H]3[C@H](COc4ccc(NC(=O)c5cccs5)cc4C(=O)N3C)O2)c1	-16[16.7 µM]	-8	-2	7	2	1
CCNC(=O)C[C@H]1CC[C@@H]2[C@H](COc3ccc(NC(=O)Cc4ccccc4)cc3C(=O)N2C)O1	0[16.7 µM]	0	4	2	4	-11
COc1ccc(S(=O)(=O)Nc2ccc3c(c2)C(=O)N([C@@H](C)CO)C[C@H](C)[C@@H](CN(C)S(=O)(=O)c2c(C)noc2C)OCCCC[C@H](C)O3)cc1	33[16.7 µM]	-16	2	-14	17	28
C[C@@H]1CCCCO[C@@H](CN(C)Cc2ccc(C(F)(F)F)cc2)[C@@H](C)CN([C@@H](C)CO)C(=O)c2cc(NS(=O)(=O)c3ccccc3)ccc2O1	-39[16.7 µM]	-12	1	-3	-15	94*
CO[C@@H]1CN(C)C(=O)c2ccc(NC(=O)Nc3cccc(F)c3)cc2OC[C@@H](C)N(C(C)=O)C[C@@H]1C	-1[16.7 µM]	-9	1	10	-8	·
COc1ccc(NC(=O)Nc2ccc3c(c2)C(=O)N([C@H](C)CO)C[C@@H](C)[C@H](CN(C)Cc2ccc(C(F)(F)F)cc2)OCCCC[C@@H](C)O3)cc1	68*[16.7 µM]	-23	1	4	7	51
COc1ccc2c(c1)C(CC(C)=O)N(c1ccc(-c3cccs3)cc1)C(c1ccsc1)=C2 (stereo not given)	-36	-34	2	·	18	64*
O=C(CN1CCOCC1)N[C@@H]1CC[C@H](CCn2cc(C3CCCCC3)nn2)O[C@H]1CO	·	-5	1	5	·	·
O=C(NCC(=O)N(Cc1cccs1)C(C(=O)NC1CCCCC1)c1ccco1)c1ccco1 (stereo not given)	·	-1	·	-8	·	·
COC(=O)c1ccc(C)c(-n2c(=O)n(Cc3ccccc3)c(=O)c3[nH]cnc32)c1	7	44*	5	0	2	-28
